# From PubChem BioAssay (NCI)
# Compounds without any hit were thinned out: in the full panel of roughly 83,000, 20% have a hit.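 Assay: single dose, 48 h. Readout: percent growth (0 = no net growth; negative = cell death). Active: <10.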 A number with no mark means an inactive call. Calls of active or inactive are those of the source.
# Test system: COLO 205 colon
# Assay: NCI-60 one-dose screen, 48 h (100 = growth as untreated, 0 = no growth, -100 = all killed)
# Details: 10 µM
row,SMILES,growth
1,NC(=S)N/N=C/c1ccc(N)cc1,110%
2,N#Cc1ccc(OC(=O)Nc2ccc(Cl)c(Cl)c2)cc1,96.3%
3,CCOC(=O)CSc1c([N+](=O)[O-])ncn1C,110%
4,Cc1cc(=O)n(-c2ccc(F)cc2)[nH]1,107%
5,c1ccc2c(c1)Sc1ccccc1S2,111%
6,Nc1ncnc2c1nc(N)n2C1OC(CO)C(O)C1O (stereo not drawn),-86.8% (active)
7,C=CCOC(=O)C(=O)OCC=C,111%
8,O=[N+]([O-])c1cccc2nsnc12,107%
9,CCOC(=O)c1cc2cccc(OC)c2oc1=O,123%
10,CSC(=N\N=C\c1ccc(N(C)C)cc1)/N=C/N(C)C,110%
11,O=C(O)CCCc1ccccc1,110%
12,COc1cc([C@@H]2c3cc4c(cc3[C@H](O)[C@H]3COC(=O)[C@H]23)OCO4)cc(OC)c1OC,-57.8% (active)
13,O=C1C=CC(=O)N1c1ccc(I)cc1Cl,113%
14,O=C(O)CCC(NC(=O)OCc1ccccc1)C(=O)O (stereo not drawn),113%
15,CC12CC3CC1C(C(=O)O2)C3C(=O)O (stereo not drawn),102%
16,CCc1nc(N)nc(N)c1-c1ccc(Cl)cc1,76.5%
17,Cc1cc(OCCO)cc(C)c1Cl,123%

row,SMILES,growth
1,Cc1nc2ccccc2c2nnc(SCC(=O)N(Cc3ccccc3)c3ccccc3)n12,101%
2,COc1cccc(/C=N/NC(=S)NC2CC3CCC2C3)c1O (stereo not drawn),105%
3,O=C(O)/C=C/c1ccc2c(c1)CCC2,105%
4,COC(=O)Nc1nc2ccc(C(=O)c3cccs3)cc2[nH]1,-40% (active)
5,C[N+](C)=c1ccc2nc3c(cc(Nc4ccccc4)c4ccccc43)oc-2c1,22.6%
6,O=C(O)c1ccnc(Br)c1,107%
7,Cc1ccccc1N=C(c1ccccc1)C1C(=O)c2ccccc2C1=O,103%
8,C=CCc1cc(C(C)=O)cc(OC)c1O,118%
9,CC(=O)OC(C(=O)O)c1ccccc1 (stereo not drawn),118%
10,Cc1cc(Cc2cc(C)c(N)cc2N)c(N)cc1N,92.8%
11,Clc1ccc(-c2nnc(-c3cccc4ccccc34)o2)cc1,101%
12,O=S(=O)(O)c1cc(O)c2c(N=Cc3ccccc3O)c(S(=O)(=O)O)ccc2c1,119%
13,COCCCC/C(=N\OCCN)c1ccc(C(F)(F)F)cc1,101%
14,COC(=O)Nc1cccc(Cl)c1OC,127%
15,Cc1ccc(C(=O)NC2c3ccccc3Oc3ccccc32)cc1,73.6%
16,CC(=O)NC(N)=S,120%
